# Shown are actives, neighbours in structure and some others; about 12% of the full set was active somewhere.
# JMJD2A Tudor – qHTS Assay for Inhibitors of JMJD2A-Tudor Domain | Lysine-specific demethylase 4A (Homo sapiens), O75164 | AlphaScreen JMJD2A-Tudor / H3K4me3 peptide binding | Potency, µM (doses to about 114 µM), hits mostly inhibitors | 4.4% of 390,000 active | AID 504339, 2011; also: nearly all actives have a fitted effect of over 50% in size
# BAZ2B inh – qHTS Assay for Inhibitors of BAZ2B | Bromodomain adjacent to zinc finger domain protein 2B (Homo sapiens), Q9UIF8 | AlphaScreen BAZ2B-H3K14Ac peptide displacement | Potency, µM (top dose mostly 114 µM), hits mostly inhibitors | 4.4% of 360,000 active; also: nearly all actives have a fitted effect of over 60% in size
#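 AlphaScreen displacement of biotin-H3(5-23)K14Ac peptide (50 nM final) from BAZ2B (50 nM final) in PBS pH 7.4, 0.01% Tween-20; complex preformed 30 min RT, then compounds (top 110 uM) 30 min RT, beads 20 min dark.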
# G9a inh – qHTS Assay for Inhibitors of Histone Lysine Methyltransferase G9a | Potency, µM (titrated, usually from 102 µM), hits mostly inhibitors | G9a H3K9 monomethylation, AlphaScreen, 2 h | Histone-lysine N-methyltransferase EHMT2 (Homo sapiens), Q96KQ7 | 8.8% of 350,000 active; also: nearly all actives have a fitted effect of over 75% in size
#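 G9a (20 nM) preincubated 15 min RT with compounds, then 500 nM biotinylated H3K9 peptide and 20 uM SAM added; 2 h RT reaction. Monomethyl-H3K9 product detected by AlphaScreen with anti-H3K9me1 antibody, streptavidin donor and anti-rabbit IgG acceptor beads.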
# HP1b binding inh – HTS for Inhibitors of HP1-beta Chromodomain Interactions with Methylated Histone Tails | Potency, µM (series often up to 114 µM), hits mostly inhibitors | 0.56% of 390,000 active | AID 540317, 2011 | AlphaScreen HP1-beta / biotin-H3K9me3 peptide binding; also: nearly all actives have a fitted effect of over 70% in size
#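 HP1-beta protein (50 nM final) preincubated 30 min at room temperature with biotinylated H3(1-18)K9me3 peptide (50 nM) in PBS pH 7.4, 0.01% Tween-20, then compound added for 30 min. AlphaScreen streptavidin donor/nickel chelate acceptor beads (10 ug/mL final), 30 min dark, luminescence read.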
# Sfp PPTase inh – qHTS Assay for Inhibitors of Bacillus subtilis Sfp phosphopantetheinyl transferase (PPTase) | 4'-phosphopantetheinyl transferase ffp (Bacillus subtilis), Q9F4F7 | Biochemical Sfp PPTase activity, qHTS | Potency, µM, usual class: inhibitors | 3.5% of 310,000 active;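 also: the enzyme is Sfp with the accession as filed and its product quenches rhodamine fluorescence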
#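 Fluorescence-quenching assay: 15 nM Sfp-PPTase preincubated 15 min at room temperature with compound, then 5 uM rhodamine-CoA and 12.5 uM BHQ-2-labelled YbbR peptide added. Fluorescence (ex 525/em 598 nm) read at start and after 30 min; difference gives rate.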
# Hits are given with their value; – = inactive; ? = inconclusive; · = not tested or not shown; [ ] = dose if it differs, or a comment. Calls follow the shape of the dose curve; as a rule, active = well fitted curve in the direction sought with a large enough effect; inconclusive = small, poorly fitted or top-dose-only effect, or another doubt; inactive = no such curve, though single readings can be large; an effect the other way counts as inactive or inconclusive.
SMILES,JMJD2A Tudor,BAZ2B inh,G9a inh,HP1b binding inh,Sfp PPTase inh
S=c1[nH]nc2sc3ccccc3n12,1.1µM,·,·,–,·
O=C(CC(=O)c1ccccn1)c1ccccc1,25µM,·,·,–,·
N#Cc1cc2c(nc1SCC(=O)N1CCCCC1)CCCC2,–,–,–[12.7 µM],–,–
COc1ccc(OC)c(NC(=O)COc2ccc(S(=O)(=O)N3CCCC3)cc2)c1,–,–,40µM,–,–
CC(=O)Nc1cccc(NC(=O)Nc2cccc3ccccc23)c1,–,–,·,–,–
CN(C)CCOC1c2ccccc2CCc2ccc3ccccc3c21 (centres undefined),32µM,·,·,?,·
C/C(CCc1ccccc1)=N\NC(=S)NCCc1ccccc1,?,40µM,?,–,–
COc1ccc(-n2c(=S)[nH]c3cc(C(=O)NCCCN4CCCC4=O)ccc3c2=O)c(OC)c1,14µM,–,32µM,–,–
Cc1ccccc1N=Nc1c(C)[nH]n(C(N)=S)c1=O,?,–,?,?,–
Cn1c(SCc2cccc(F)c2)nnc1-c1ccccn1,79.4µM,70.8µM,–,–,–
Cc1ccc(OCc2nc(C#N)c(N3CCCCC3)o2)cc1,?,28.2µM,39.8µM,?,–
CCOc1ccc(NC(=O)CN2C(=O)NC(C)(c3ccc(OC(F)F)cc3)C2=O)cc1 (centres undefined),–,–,–,–,–
Cc1ccc(CN2C(=O)C3CCCN3c3ccc(C#N)cc32)cc1 (centres undefined),·,–,20µM,·,–
COc1cc(OC)c(NS(=O)(=O)c2ccc3c(c2)CCCN3C(C)=O)cc1Cl,–,–,–,–,·
O=C(NCc1ccc2c(c1)OCO2)C(=S)N1CCOCC1,–,–,–,–,–
Cc1c(C(=O)NCc2n[nH]c(=S)n2-c2ccc(F)cc2)cccc1[N+](=O)[O-],39.8µM,–,10µM,–,–
Cc1nc2ccccn2c1C(=O)NNC(=O)Nc1ccccc1,–,–,50µM,–,–
Cc1ccc(C(=O)Nc2nc3ccccc3[nH]2)cc1,–,–,–,–,–
NC1=NC(=O)/C(=C\c2ccc(O)c([N+](=O)[O-])c2)S1,–,–,?,–,–
CCN1C(=O)/C(=C/C=C2/Sc3ccc4ccccc4c3N2CCO)SC1=S,–,?,–,–,50µM
c1ccc2c(c1)CCN(C1CCCCC1)C2,25.1µM,79.4µM,20µM,?,–
CCOC(=O)C1=C(C)N(c2ccccc2)C(=O)C1CC(=O)O (centres undefined),–,–,17.8µM,–,–
Cc1cc(C)cc(N2Cc3ccccc3C2)c1,–,–,10µM,–,–
C=CCc1ccc(OCC(O)CN2CCN(Cc3ccc(Cl)cc3)CC2)c(OC)c1 (centres undefined),–,?,50µM,–,–
Cc1cc2oc(=O)cc(CN(C)Cc3ccccc3)c2cc1C(C)C,–,–,–[2.33 µM],–,–
SMILES,JMJD2A Tudor,BAZ2B inh,G9a inh,HP1b binding inh,Sfp PPTase inh
O=C(O)CCNC(=O)c1ccc(N=Nc2ccc(O)c(C(=O)O)c2)cc1,·,·,–,·,–
CCOc1cccc(OCCCCn2ccnc2)c1,6.31µM,50.1µM,?,?,–
O=C(N/N=C\c1ccc(-c2ccccc2[N+](=O)[O-])o1)C1COc2cc3ccccc3cc2O1 (centres undefined),?,?,?,–,–
O=[N+]([O-])c1ccc(NS(=O)(=O)N2CCOCC2)cc1,–,·,·,–,·
Cc1cccc(CS(=O)(=O)Cc2ccc(C(=O)NCc3ccc(F)cc3)o2)c1,–,–,–,–,·
COc1cccc([C@@H]2Oc3ccc(OC)cc3C(=O)[C@H]2OC(=O)NCc2ccc3c(c2)OCO3)c1,·,–,45µM,·,–
CC(C)C[C@H](NC(=O)N1CCn2c1nc1ccccc12)C(=O)NC1CCCCC1,–,–,–,–,–
O=C(O)CN(CCO)CCN(CC(=O)O)CC(=O)O,·,–,–,·,–
CCOC(=O)c1c(-c2ccc(C)cc2)csc1NC(=O)c1cc(=O)c2cc(Cl)ccc2o1,–,–,–,–,·
Cc1nc2sc(C(c3cccs3)N3CCN(C(=O)c4ccco4)CC3)c(O)n2n1 (centres undefined),–,–,40µM,–,–
COc1cc(C(=O)NC(=S)Nc2ccc(Cc3ccncc3)cc2)cc(OC)c1OC,?,–,–[2.33 µM],–,–
Cc1noc(-c2ccc(N3CCC(C)CC3)c([N+](=O)[O-])c2)n1,–,–,–,–,·
COc1ccc2ccc(O)c(CN3CCN(S(=O)(=O)c4cc([N+](=O)[O-])ccc4C)CC3)c2c1,–,–,1.3µM,–,·
CCOc1cccc(Nc2ccc([N+](=O)[O-])cn2)c1,–,–,–[0.501 µM],–,–
Fc1cccc(NC(=S)NNc2c3ccccc3nc3ccccc23)c1,?,7.08µM,15.8µM,?,–
COCCC(=O)N1CCC(Oc2ccc(C(=O)NC3CCCCC3)cc2)CC1,–,?,–,–,–
COC(=O)C1CCN(CC(=O)Nc2cc(C)c3c(=O)oc4ccccc4c3n2)CC1,–,–,–,–,·
COc1ccc(NC(=O)CN2C(=O)NC3(CCCC3)C2=O)cc1Cl,–,–,–,–,–
O=[N+]([O-])c1cc(Br)c(O)c(C=Nc2ccc(N3CCOCC3)cc2)c1,–,35.5µM,35.5µM,–,–

# Screening data (PubChem)
